Where “and” joins values, the source holds several entries; their conditions need not be identical. Equal values may be shown once. In all, about 290,000 compounds went through this assay and about 3,000 (1%) were called active. No stated cut-off is given here; in the data, active means inhibition mostly above about 36% (no sharp cut-off); inactive means mostly below about 34%. The sample as a whole holds a higher share of actives than the screen did.

This experiment is described as follows: inhibition of NOD1-driven NF-kB reporter – cell-based, luminescence, uHTS, primary screen (AID 1578).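 Further: HEK-293T reporter cells stimulated with the NOD1 agonist gamma-tri-DAP.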 The following applies: NOD1-driven NF-kB luciferase reporter cells, at 4 µM, hits give high values. Background: Reporter assays use an easily measured gene product as a stand-in for the process of interest.
Usually inhibition stands for the change of the read-out against control, counted positive when it falls. For `COc1cc(Cl)ccc1OCc1cc(C(=O)N(C)Cc2cccc3cnccc23)no1`, the inhibition is 11.4% (inactive).

With `COc1ccc(-c2nc3ccccn3c2NCc2ccc3c(c2)OCO3)cc1`, the inhibition is -27.1% (inactive).

For `CC1CC2(CCCC2)Nc2ccc(F)cc21` (stereo not drawn), the inhibition is -2% (inactive).

For `O=C(Nc1ccc(F)cc1)c1nc[nH]c1C(=O)O`, the inhibition is -6.5% (inactive).

With `CC(NC(=O)c1ccc2ccccc2n1)c1ccccc1` (stereo not drawn), the inhibition was -34.3% (inactive).

Consider `O=C1/C(=C/c2ccc([N+](=O)[O-])cc2)C=C(c2ccccc2)N1c1ccc(O)cc1`, for which the inhibition was 28.6% (inactive).

For the molecule `Cc1ccc(/C=C2/CCc3c([nH]c4ccccc34)C2=O)cc1`, the inhibition is -61.5% (inactive).

As to `Cc1ccc(S(=O)(=O)N2CCN=C2SCc2ccccc2)cc1`, the inhibition is -1.7% (inactive).

For `Cc1c(C(=O)N2CCCC2)sc(NC(=O)c2ccccc2)c1C#N`, the inhibition was -9.5% (inactive).

Consider `COc1ccc(S(=O)(=O)N(C)c2ccc(C(=O)Nc3c(C)n(C)n(-c4ccccc4)c3=O)cc2)cc1`, for which the inhibition is -31.9% (inactive).

As for `COc1cc(/C=C(\C#N)C(=O)NC2CCCCC2C)ccc1OS(=O)(=O)c1ccc(C)cc1` (stereo not drawn), the inhibition is 75.9% (active).

Consider `C/C(=N\N=C(/N)SC1CC(=O)N(c2ccc(Cl)cc2)C1=O)c1cccs1` (stereo not drawn), for which the inhibition was -4.8% (inactive).

In the case of `Cc1ccc(NC(=O)c2ccoc2C)cc1C`, the inhibition is 112% (active).

In the case of `COc1ccc(-c2csc3ncnc(Nc4ccc(O)cc4)c23)cc1`, the inhibition was 15.8% (inactive).

On to `COc1ccc(NC(=O)CCC(=O)Nc2nnc(CC(C)C)s2)cc1Cl`, for which the inhibition was -5.8% (inactive).

As to `Cc1nc(NCc2ccco2)c2c3c(sc2n1)CCC3`, the inhibition is -54.6% (inactive).

Regarding `O=C(CCCn1c(=S)[nH]c2cc3c(cc2c1=O)OCO3)N1CCN(c2ccc(F)cc2)CC1`, the inhibition was -8.6% (inactive).

For `O=C(Nc1ccc(Cn2cccn2)cc1)c1ccc(COc2ccccc2Br)cc1`, the inhibition is 60.2% (inactive).

In the case of `Cn1c(=O)c2c(nc(N3CCN(c4ccc([N+](=O)[O-])cc4)CC3)n2C)n(C)c1=O`, the inhibition is 0.8% (inactive).

On to `CC1Cc2c([nH]c3ccccc23)C(=O)N1` (stereo not drawn), for which the inhibition is 26.8% (inactive).

On to `CCc1nc(SCC(=O)Nc2ccccc2C(=O)OC)n[nH]1`, for which the inhibition was -16.5% (inactive).

As to `O=C(O)c1ccc(N/N=C/c2ccc3c(c2)OCO3)cc1`, the inhibition is 80.4% (active).

With `CCc1nc(Nc2ccc(OC)c(OC)c2)c2nnn(Cc3ccccc3Cl)c2n1`, the inhibition is 58.7% (active).

Take `Cc1cc(C)n(-c2ccc(C(=O)Nc3ccccn3)cc2)n1`: the inhibition was -30.3% (inactive).

As to `CCCN1C(=O)/C(=C/c2c(N3CCNC(=O)C3CC(=O)OC)nc3c(C)cccn3c2=O)SC1=S` (stereo not drawn), the inhibition was 6.9% (inactive).

`O=C(CN1CCCCCC1)NCc1ccccc1`: the inhibition was -25.9% (inactive).

Consider `Cc1cc(C)c2c(N)c(C(=O)c3ccc(Cl)cc3)sc2n1`, for which the inhibition is 6.3% (inactive).

`Oc1c(Br)cc(/C=N/n2c(-c3ccccc3)n[nH]c2=S)c(Br)c1O`: the inhibition was -1.1% (inactive).

As for `Cc1ccc(S(=O)(=O)NC(CC(=O)O)c2cccs2)cc1` (stereo not drawn), the inhibition is -21.8% (inactive).

As to `Brc1ccc(-c2ccc(/C=N/Nc3nncc(-c4ccccc4)n3)o2)cc1`, the inhibition is -106% (inactive).

Regarding `CCCCCCc1cc2cc(C(=O)Nc3ccccc3OC)c(=O)oc2cc1O`, the inhibition was -4.9% (inactive).

For the molecule `CC(=O)[C@H]1CC[C@H]2[C@@H]3CCC4=CC(=O)CC[C@]4(C)[C@H]3CC[C@]12C`, the inhibition is 5.4% (inactive) and -4.1% (inactive).

Take `Nc1nc(Nc2ccc(Cl)cc2)nc2ccccc12`: the inhibition was 24.4% (inactive).

Take `Nc1nnnn1/N=C/C(Br)=C/c1ccccc1`: the inhibition was 95.9% (active).

As to `COC(=O)Nc1ccc2c(c1)N(C(=O)CCCl)c1ccccc1S2`, the inhibition was 3.3% (inactive).

As for `CCCC(O)(CCC)C(=O)NN(C(=O)CCl)c1cccc(C)c1`, the inhibition was 75% (active).

In the case of `O=C(COc1ccccc1Cl)NCCCNC(=O)c1cnccn1`, the inhibition was 27.3% (inactive).

For the molecule `Cc1ccc(S(=O)(=O)Nc2ccc3nc(C)sc3c2)cc1`, the inhibition is 32.2% (inactive).

As to `O=S(=O)(CCSc1nc2ccccc2s1)c1nc2ccccc2s1`, the inhibition is 99% (active).

Turning to `COc1ccc(CCNC(=O)CCS(=O)(=O)c2ccc3c(c2)oc(=O)n3C)cc1OC`, the inhibition is -25.6% (inactive).

With `Cc1ccccc1CN1CCc2cc([N+](=O)[O-])ccc21`, the inhibition is 58.2% (active).

In the case of `Cc1ccc(NC(=O)CSc2nn(-c3ccc(Cl)cc3)c(=S)s2)cc1S(=O)(=O)N(C)C`, the inhibition is 53.2% (inactive).

In the case of `COc1ccc(CCNC(=O)C/C(C)=N/NC(=O)COc2ccc(C)cc2Br)cc1OC`, the inhibition is 39.1% (inactive).

For the molecule `COc1ccc2c(c1)C=C(CN1CCC(CO)(CCc3ccccc3)CC1)CO2`, the inhibition was -10% (inactive).

Consider `c1ccc(C2NCCn3cccc32)cc1` (stereo not drawn), for which the inhibition is -14.6% (inactive).

`O=[N+]([O-])c1ccc(O)c(-c2nc(-c3ccccc3)c(-c3cccs3)[nH]2)c1`: the inhibition is 80.7% (active).

As to `O=C(O)CSc1ncnc2sc(-c3ccccc3)cc12`, the inhibition is -16.7% (inactive).

For the molecule `CCOC(=O)Cc1ccc(NC(=O)c2ccccc2Br)cc1`, the inhibition was -20.3% (inactive).

As to `CCn1c(=O)c(C(=O)NCc2ccccc2)c(O)c2ccccc21`, the inhibition was -12.4% (inactive).

Take `O=C(CSCc1ccccc1)Nc1ccc(F)c(F)c1`: the inhibition is -34.3% (inactive).

Turning to `CCc1ccc(CNC(=O)CCS(=O)(=O)Cc2ccccc2F)cc1`, the inhibition is 3.9% (inactive).

`O=C(/C=C\Nc1ccc2c(c1)OCO2)c1ccccn1`: the inhibition was 70.6% (active).

For `N#C/C(=C(/O)COC(=O)c1ccc(C#N)cc1)c1nc2ccccc2s1`, the inhibition is -35.4% (inactive).

`CCN(CC(=O)Nc1ccc2c(c1)OCCO2)S(=O)(=O)c1ccccc1`: the inhibition was -42.6% (inactive).

Consider `COc1ccc(CN2CCCC(C(=O)c3ccc(Cl)cc3)C2)cc1Cn1cccn1` (stereo not drawn), for which the inhibition is -12.4% (inactive).

Take `COc1cc(/C=C(\C#N)c2nc3ccccc3[nH]2)cc(OC)c1O`: the inhibition is 6.4% (inactive).

Turning to `CCCN1C(=O)/C(=C/c2nc3ccccc3c(=O)[nH]2)c2ccccc21`, the inhibition was -6.3% (inactive).

As for `Cc1ccc(NC(=O)CCC(=O)OCC(=O)c2ccc(Oc3ccc([N+](=O)[O-])cc3)cc2)cc1C`, the inhibition was -7% (inactive).

With `Cc1ccc(Nc2nc(N)nc(CSc3nccn3C)n2)c(C)c1`, the inhibition is -29.9% (inactive).

With `CCOc1ccc(NC(=O)C2CCCN(S(=O)(=O)c3cnc[nH]3)C2)cc1` (stereo not drawn), the inhibition was -9.3% (inactive).

Turning to `Cc1ccnc(NC(=O)Nc2cccc(F)c2)n1`, the inhibition is -65.5% (inactive).

Turning to `CC(Oc1ccccc1)C(=O)N=Nc1c(O)[nH]c2ccc(Br)cc12` (stereo not drawn), the inhibition was -9.4% (inactive).

On to `CCOC(=O)N1CCN(C(=O)CSc2ccc3nnc(-c4cccnc4)n3n2)CC1`, for which the inhibition was -22.3% (inactive).

On to `Cc1ccc(NC(=O)C(=Cc2ccc(C(=O)O)cc2)C(=O)Nc2ccc(C)cc2C)c(C)c1`, for which the inhibition was 9.9% (inactive).

Regarding `OC(COc1ccccc1)CN1CCC(Cc2ccccc2)CC1` (stereo not drawn), the inhibition is -20.8% (inactive).

In the case of `CC(Cl)C(=O)N1c2ccccc2CCc2ccccc21` (stereo not drawn), the inhibition was 19.8% (inactive).

Regarding `CC(=O)Nc1nc(-c2ccc3c(c2)OCO3)cs1`, the inhibition was 1.1% (inactive).

Regarding `Cc1ccc(C(=O)NS(=O)(=O)c2ccc(C)cc2)cc1`, the inhibition is -2.7% (inactive).

`O=C(O)CSCC(=O)N1N=C2/C(=C/c3ccccc3)CCCC2C1c1ccccc1` (stereo not drawn): the inhibition was -13.2% (inactive).

Regarding `CC(=O)/C(C#N)=C1\NC(=O)C(Cc2cc(Cl)ccc2Cl)S1` (stereo not drawn), the inhibition was 55% (active).

On to `CC(C)c1nc(NCCO)c(C#N)c2c1CCCC2`, for which the inhibition is 81% (active).

With `COc1cc(/C=C(/C#N)c2nc(-c3cc4ccccc4oc3=O)cs2)cc([N+](=O)[O-])c1O`, the inhibition was 6.6% (inactive).

On to `Cn1c(/C=C/c2ccccc2)nc2ccccc21`, for which the inhibition is 48.9% (active).

Take `Cn1c(=O)c(C(=O)CN2CCc3ccccc32)c(N)n(Cc2ccccc2)c1=O`: the inhibition was -8.9% (inactive).

In the case of `CN(C)CCCC(=O)c1ccc2c(c1)OCO2`, the inhibition is -10.8% (inactive).

For `Cc1cccc(Nc2ncnc3ccc(Br)cc23)c1`, the inhibition was 42.4% (inactive).

In the case of `C/C(CCc1ccc2c(c1)OCO2)=N\N=C1\NC(=O)CC(C(=O)Nc2ccc(Cl)cc2)S1` (stereo not drawn), the inhibition was 3.3% (inactive).

`CN1C2CCC1/C(=C\c1ccccc1)C(=O)/C2=C\c1ccccc1`: the inhibition was 36.3% (inactive).

Take `c1ccc(-c2cccc(-c3ccccn3)n2)nc1`: the inhibition is 90.2% (active).

With `Cc1cc(C(F)(F)F)c(C#N)c(SCC(=O)Nc2nc3cc(Br)ccc3s2)n1`, the inhibition was 67.4% (active).

For the molecule `O=C(CN1CCCCCCC1)N/N=C/c1ccc([N+](=O)[O-])o1`, the inhibition was 8.4% (inactive).

In the case of `Cc1ccc(C(=O)NCC(=O)N2CCN(S(=O)(=O)c3cccs3)CC2)s1`, the inhibition was -28.4% (inactive).

As for `O=C(N/N=C/c1ccc(OCC(=O)N2CCOCC2)cc1)c1ccccc1Cl`, the inhibition is -15.5% (inactive).

With `O=C(Nc1nc2ccccc2[nH]1)c1ccc(Br)o1`, the inhibition is -21.2% (inactive).

On to `O=C(Nc1ccccc1-c1nnc(SCc2ccc(Cl)cc2)o1)c1ccccc1`, for which the inhibition is 5.6% (inactive).

On to `COC(=O)c1ccc2nc(-c3cccc(N)c3)cn2c1`, for which the inhibition was 40.5% (inactive).

On to `O=C1c2ccccc2C2=Nc3ccccc3SC(c3cccc(F)c3)C12` (stereo not drawn), for which the inhibition was 49.7% (inactive).

Regarding `Cc1ccc(-c2nc3ccc(Cl)cc3c(=O)n2O)cc1`, the inhibition was 1.3% (inactive).

Turning to `Cc1nn(C)cc1CN1CCC(n2nccc2NC(=O)CCCc2ccccc2)CC1`, the inhibition is -26.7% (inactive).

For the molecule `O=C(C/C=N\OCc1ccc(Cl)cc1Cl)Nc1ccccc1`, the inhibition was -17% (inactive).

With `CCN(CC)CCNC(=O)c1cn(CC)c2ccc(S(=O)(=O)N(C)C)cc2c1=O`, the inhibition was -4.5% (inactive).

In the case of `CCN(CC)S(=O)(=O)c1cccc(C(=O)N[C@H](C(=O)OCC(=O)Nc2ccccc2)C(C)C)c1`, the inhibition is -24.7% (inactive).

`Cc1ccc2sc(NC(=O)CSc3nc(C)cc(C)c3C#N)nc2c1`: the inhibition was -16.6% (inactive).

The values above are taken from PubChem BioAssay AID1578 (Sanford-Burnham Center for Chemical Genomics, 2009).
